These results are taken from PubChem BioAssay (NCI).

Each structure is given as a SMILES string. About 83,000 compounds went through this panel and 20% of them were active in at least one assay; those are over-represented in the sample as a whole.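 The test compound was applied at a single concentration to cells in 96-well plates for 48 hours, and percent growth was recorded.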 A number with no mark means an inactive call. The source made the active and inactive calls. Rule for the calls: active = growth percent below 10; inactive = the rest.

Among the test systems are SR leukemia; RPMI-8226 leukemia; OVCAR-8 ovarian; OVCAR-5 ovarian; OVCAR-4 ovarian; SK-OV-3 ovarian; IGROV1 ovarian; OVCAR-3 ovarian; HS 578T breast; NCI/ADR-RES ovarian; T-47D breast; BT-549 breast; MDA-MB-435 melanoma; SW-620 colon; MCF7 breast; HCT-116 colon; HCC-2998 colon; KM12 colon.
Holding throughout (experiment): NCI-60 one-dose screen, 48 h (100 = growth as untreated, 0 = no growth, -100 = all killed)
Common to all, as to conditions: 10 µM unless noted

Regarding `CC(C)n1nc(-c2ccc3oc(N)nc3c2)c2c(N)ncnc21`, the growth in the assay on SR leukemia is 9.35% (active); in the assay on RPMI-8226 leukemia it was -6.46% (active); with OVCAR-8 ovarian, -17.5% (active); in the assay on OVCAR-5 ovarian it was -9.99% (active); in the assay with OVCAR-4 ovarian, -32.2% (active); in the assay on SK-OV-3 ovarian, -32.6% (active). Further, the growth was -27.3% (active) in the assay with IGROV1 ovarian; -6.08% (active) in the assay on OVCAR-3 ovarian; -35.8% (active) with HS 578T breast; -20.6% (active) with NCI/ADR-RES ovarian; -36% (active) in the assay on T-47D breast; -23.9% (active) with BT-549 breast. For the same compound, the growth was -13.5% (active) in the assay on MDA-MB-435 melanoma; 6.36% (active) with SW-620 colon; -4.22% (active) in the assay with MCF7 breast; 7.89% (active) with HCT-116 colon; 9.05% (active) in the assay with HCC-2998 colon; -0.425% (active) in the assay with KM12 colon.

On to `O=C1/C(=C/c2ccc(Br)cc2)COc2ccc(O)cc21`, for which the growth with SR leukemia is 12.1%; in the assay on RPMI-8226 leukemia, -23.7% (active); in the assay on OVCAR-8 ovarian, 79.1%; with OVCAR-5 ovarian it was 94.8%; in the assay on OVCAR-4 ovarian, 97.9%; with SK-OV-3 ovarian it was 120%. For the same compound, the growth with IGROV1 ovarian is 84.3%; in the assay with OVCAR-3 ovarian, 96.8%; with HS 578T breast, 96.2%; in the assay on NCI/ADR-RES ovarian, 94.6%; in the assay on T-47D breast, 80.6%; with BT-549 breast, 79.2%. Moreover, the growth in the assay on MDA-MB-435 melanoma was 75.6%; in the assay on SW-620 colon it was 1.35% (active); with MCF7 breast it was 9.07% (active); in the assay with HCT-116 colon it was 16.9%; with HCC-2998 colon, 89.8%; with KM12 colon it was 26.8%.

In the case of `COc1ccc(NC(=O)CSc2oc(-c3ccccc3)nc2S(=O)(=O)c2ccc(Cl)cc2)c(OC)c1`, the growth in the assay on SR leukemia was 65.2%; in the assay on RPMI-8226 leukemia, 49.9%; in the assay on OVCAR-8 ovarian it was 34.3%; in the assay on OVCAR-5 ovarian it was 107%; in the assay on OVCAR-4 ovarian it was 64.6%; in the assay with SK-OV-3 ovarian it was 83.2%. The growth in the assay on IGROV1 ovarian is 93.5%; in the assay on OVCAR-3 ovarian, 75.3%; in the assay on HS 578T breast, 36.2%; with NCI/ADR-RES ovarian, 61.7%; with T-47D breast, 60.5%; in the assay on BT-549 breast, 61.7%. The growth in the assay with MDA-MB-435 melanoma was 86.6%; in the assay with SW-620 colon, 81.7%; with MCF7 breast, 73.8%; in the assay on HCT-116 colon, 41.6%; in the assay with HCC-2998 colon, 83.5%; in the assay with KM12 colon it was 71.9%.

With `COc1nc2ccccc2cc1/C=[N+](\[O-])c1ccccc1`, the growth is 21.5% in the assay with SR leukemia; 14.2% with RPMI-8226 leukemia; 37.3% in the assay with OVCAR-8 ovarian; 97.4% in the assay with OVCAR-5 ovarian; 74.3% in the assay with OVCAR-4 ovarian; 87.3% in the assay with SK-OV-3 ovarian. For the same compound, the growth with IGROV1 ovarian is 86.7%; in the assay with OVCAR-3 ovarian, 86.2%; with HS 578T breast, 81.5%; with NCI/ADR-RES ovarian it was 44.9%; in the assay on T-47D breast it was 58.9%; in the assay with BT-549 breast it was 86.7%. Further, the growth in the assay on MDA-MB-435 melanoma is 42.2%; in the assay with SW-620 colon, 28.4%; in the assay on MCF7 breast it was 28.6%; in the assay on HCT-116 colon it was 10.2%; in the assay on HCC-2998 colon it was 105%; with KM12 colon it was 84%.

For the compound `C=CC(=O)Nc1ccc2ncnc(Nc3cccc(NS(=O)(=O)CCC)c3Cl)c2c1`, the growth in the assay on SR leukemia is 35.7%; with RPMI-8226 leukemia, 55.4%; in the assay on OVCAR-8 ovarian, 48.2%; in the assay on OVCAR-5 ovarian, 36.2%; in the assay on OVCAR-4 ovarian, 66.8%; in the assay with SK-OV-3 ovarian, 19.6%. Moreover, the growth was 18.5% in the assay on IGROV1 ovarian; 12.7% in the assay on OVCAR-3 ovarian; 20.6% with HS 578T breast; 83.4% with NCI/ADR-RES ovarian; 24.5% in the assay on T-47D breast; 35.7% in the assay with BT-549 breast. Further, the growth in the assay on MDA-MB-435 melanoma is 26.2%; in the assay on SW-620 colon, 74.4%; in the assay with MCF7 breast it was 56.2%; in the assay with HCT-116 colon it was 67.9%; in the assay with HCC-2998 colon it was 93.3%; in the assay on KM12 colon, 78.4%.

`CC(C)(C)CC(C)(C)Nc1c(-c2c(O)c3ccccc3oc2=O)nc2sccn12`: the growth in the assay with SR leukemia is 111%; in the assay with RPMI-8226 leukemia it was 97.7%; in the assay on OVCAR-8 ovarian, 91%; in the assay with OVCAR-5 ovarian it was 97.5%; with OVCAR-4 ovarian, 111%; in the assay with SK-OV-3 ovarian, 87.2%. In addition, the growth in the assay on IGROV1 ovarian is 93.2%; with OVCAR-3 ovarian, 109%; in the assay on HS 578T breast it was 96.3%; in the assay on NCI/ADR-RES ovarian, 98.3%; in the assay on T-47D breast, 84.8%; in the assay on BT-549 breast, 111%. For the same compound, the growth is 104% in the assay on MDA-MB-435 melanoma; 96.9% in the assay with SW-620 colon; 91.7% in the assay on MCF7 breast; 98.2% in the assay with HCT-116 colon; 98.5% with HCC-2998 colon; 107% in the assay with KM12 colon.

In the case of `CC(C)(C)n1cc(-c2ccnc(NCCNS(=O)(=O)c3ccc(C(F)(F)F)cc3)c2)c(-c2ccccc2)n1`, the growth in the assay on SR leukemia was 35.9%; with RPMI-8226 leukemia, 81.1%; in the assay with OVCAR-8 ovarian it was 89.2%; in the assay on OVCAR-5 ovarian, 108%; with OVCAR-4 ovarian it was 84.8%; in the assay on SK-OV-3 ovarian it was 97.8%. The growth was 97.3% with IGROV1 ovarian; 94.5% with OVCAR-3 ovarian; 99.6% in the assay with HS 578T breast; 91.5% with NCI/ADR-RES ovarian; 62.5% with T-47D breast; 93.7% in the assay with BT-549 breast. For the same compound, the growth in the assay with MDA-MB-435 melanoma was 100%; with SW-620 colon it was 99.2%; with MCF7 breast it was 63%; in the assay on HCT-116 colon, 58.9%; in the assay with HCC-2998 colon it was 111%; with KM12 colon, 96.7%.

As for `O=C(Nc1ncc(Cc2cc(C(F)(F)F)ccc2Cl)s1)C(=S)N1CCOCC1`, the growth in the assay on SR leukemia is 92.1%; in the assay with RPMI-8226 leukemia it was 81.9%; in the assay on OVCAR-8 ovarian it was 95.2%; in the assay on OVCAR-5 ovarian, 94.7%; with OVCAR-4 ovarian it was 84.5%; in the assay on SK-OV-3 ovarian it was 92%. Further, the growth with IGROV1 ovarian is 84.3%; with OVCAR-3 ovarian, 105%; in the assay on HS 578T breast, 92.6%; in the assay on NCI/ADR-RES ovarian, 91.3%; in the assay with T-47D breast, 73.9%; in the assay on BT-549 breast, 99%. Besides, the growth is 85.9% in the assay on MDA-MB-435 melanoma; 93.2% with SW-620 colon; 82% in the assay on MCF7 breast; 81.8% in the assay with HCT-116 colon; 101% with HCC-2998 colon; 97.7% in the assay on KM12 colon.

For `COc1cc(/C=C/c2cc(/C=C/c3ccc(O)c(OC)c3)n(C(=O)Nc3ccc(C)cc3C)n2)ccc1O`, the growth in the assay with SR leukemia was -2.07% (active); in the assay with RPMI-8226 leukemia, -16.7% (active); with OVCAR-8 ovarian it was -34.7% (active); in the assay on OVCAR-5 ovarian, -4.24% (active); in the assay on OVCAR-4 ovarian, 7.87% (active); with SK-OV-3 ovarian it was -63.6% (active). Besides, the growth was -1.75% (active) in the assay on IGROV1 ovarian; -37.3% (active) with OVCAR-3 ovarian; -15% (active) in the assay with HS 578T breast; 7.64% (active) in the assay with NCI/ADR-RES ovarian; -22.5% (active) in the assay with T-47D breast; -33.8% (active) in the assay on BT-549 breast. In addition, the growth in the assay on MDA-MB-435 melanoma was -40.9% (active); in the assay with SW-620 colon, -10.9% (active); with MCF7 breast, -3.78% (active); in the assay with HCT-116 colon, 1.48% (active); in the assay with HCC-2998 colon, 4.28% (active); with KM12 colon, -9.35% (active).
